Test [1] in a line: antimalarial activity against Dd2 strain (AID 2302;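 active = growth inhibition above 50% at the single 2 µM test dose, taken to imply half-maximal potency below 2 µM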;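 also: 0% = DMSO untreated growth and 100% = chloroquine plus artemisinin killed control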). Particulars: P. falciparum Dd2 in RBCs, LDH growth readout, 72 h; at 2 µM; active compounds read high.
Test [2] in a line: human hepatoma cell viability loss – ATP luminescence, cytotoxicity control for P. falciparum antimalarial project, primary screen (AID 2303;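 active = inhibition above 50%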;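 also: 0% = DMSO wells and 100% = digitonin-killed cells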). Particulars: HepG2 viability, 24-48 h, at 10 µM, active compounds read high.
The target of test [3] is L-lactate dehydrogenase (Plasmodium falciparum (isolate CDC / Honduras)) (UniProt Q27743). The experiment in a line: PfLDH activity inhibition – cell lysate, 3D7 strain, counter-screen for P. falciparum growth inhibition project (AID 2304).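 Also: 0% = vehicle and 100% = reference inhibitor.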 As to conditions: P. falciparum 3D7 crude extract, LDH APAD/NBT absorbance; at 2 µM; active compounds read high.
Chain of L-lactate dehydrogenase (Plasmodium falciparum (isolate CDC / Honduras)) (Q27743 whole entry, looked up): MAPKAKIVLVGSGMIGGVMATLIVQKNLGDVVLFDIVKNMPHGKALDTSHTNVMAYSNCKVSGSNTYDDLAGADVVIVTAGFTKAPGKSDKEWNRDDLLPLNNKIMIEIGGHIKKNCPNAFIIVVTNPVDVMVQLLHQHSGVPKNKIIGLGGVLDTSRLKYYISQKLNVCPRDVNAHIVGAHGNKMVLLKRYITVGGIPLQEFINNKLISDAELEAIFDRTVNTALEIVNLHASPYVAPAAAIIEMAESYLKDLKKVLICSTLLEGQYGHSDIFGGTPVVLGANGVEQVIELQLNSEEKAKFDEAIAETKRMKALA
Test [4] in a line: inhibition of 3D7 malaria parasite growth – strain 3D7 (AID 2306).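 Also: 0% = DMSO wells and 100% = chloroquine plus artemisinin control wells.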 As to conditions: P. falciparum 3D7 erythrocytic growth, LDH absorbance, 72 h; at 2 µM; active compounds read high.
Test [5] addresses Calcium-dependent protein kinase 1 (Plasmodium falciparum (isolate 3D7)) (UniProt P62344). The experiment in a line: PfCDPK1 kinase inhibitors, biochemical, TCAMS library (AID 1159585; cut-off not given, nearly all actives have IC50 up to about 0.98 µM;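 also: inhibitors leave more ATP so luminescence rises with inhibition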). Particulars: recombinant PfCDPK1, Kinase-Glo ATP depletion luminescence.
In test [6] the target is Plasmodium falciparum protein kinase 6 (PK6, PF3D7_1337100) (UniProt Q8IDW1). As to the kind of experiment: PfPK6 kinase inhibitors, biochemical, TCAMS library (AID 1159586). As to conditions: recombinant PfPK6, Kinase-Glo ATP depletion luminescence. In general terms: Kinase-Glo measures the ATP left after a reaction by luminescence.
Chain of Plasmodium falciparum protein kinase 6 (PK6, PF3D7_1337100) (Q8IDW1 1-305): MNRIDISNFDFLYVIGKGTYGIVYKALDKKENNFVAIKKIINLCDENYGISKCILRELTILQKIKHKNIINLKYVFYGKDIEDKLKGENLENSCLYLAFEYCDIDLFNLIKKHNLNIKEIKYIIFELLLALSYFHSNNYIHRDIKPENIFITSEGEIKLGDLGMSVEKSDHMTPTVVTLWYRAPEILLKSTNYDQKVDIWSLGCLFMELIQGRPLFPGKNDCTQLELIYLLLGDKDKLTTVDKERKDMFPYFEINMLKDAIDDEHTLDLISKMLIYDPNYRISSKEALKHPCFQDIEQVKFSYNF
For test [7], the target named is Protein kinase 7 (PK7), Plasmodium falciparum 3D7 (PF3D7_0213400) (UniProt Q7YTF7). The experiment in a line: inhibition of Plasmodium PK7 catalytic activity – biochemical, TCAMS antimalarial set, Kinase-Glo luminescence (AID 1159587). As to conditions: recombinant PfPK7, Kinase-Glo ATP depletion luminescence.
Chain of Protein kinase 7 (PK7), Plasmodium falciparum 3D7 (PF3D7_0213400) (Q7YTF7 1-343): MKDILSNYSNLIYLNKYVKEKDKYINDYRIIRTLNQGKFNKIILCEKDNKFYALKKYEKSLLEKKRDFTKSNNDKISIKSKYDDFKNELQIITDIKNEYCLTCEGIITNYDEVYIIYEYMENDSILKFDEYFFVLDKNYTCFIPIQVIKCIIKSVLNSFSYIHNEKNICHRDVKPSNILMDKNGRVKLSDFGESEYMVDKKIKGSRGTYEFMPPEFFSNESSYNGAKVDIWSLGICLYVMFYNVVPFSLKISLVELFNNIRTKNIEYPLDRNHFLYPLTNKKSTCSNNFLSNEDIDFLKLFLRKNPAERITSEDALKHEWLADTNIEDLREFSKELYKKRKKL
For test [8], the target named is Calcium-dependent protein kinase 4 (Plasmodium falciparum (isolate 3D7)) (UniProt Q8IBS5). As to the kind of experiment: PfCDPK4 kinase inhibitors, biochemical, TCAMS library (AID 1159588; cut-off not given, nearly all actives have IC50 up to about 0.91 µM). Particulars: recombinant PfCDPK4, Kinase-Glo ATP depletion luminescence.
Chain of Calcium-dependent protein kinase 4 (Plasmodium falciparum (isolate 3D7)) (Q8IBS5 whole entry, looked up): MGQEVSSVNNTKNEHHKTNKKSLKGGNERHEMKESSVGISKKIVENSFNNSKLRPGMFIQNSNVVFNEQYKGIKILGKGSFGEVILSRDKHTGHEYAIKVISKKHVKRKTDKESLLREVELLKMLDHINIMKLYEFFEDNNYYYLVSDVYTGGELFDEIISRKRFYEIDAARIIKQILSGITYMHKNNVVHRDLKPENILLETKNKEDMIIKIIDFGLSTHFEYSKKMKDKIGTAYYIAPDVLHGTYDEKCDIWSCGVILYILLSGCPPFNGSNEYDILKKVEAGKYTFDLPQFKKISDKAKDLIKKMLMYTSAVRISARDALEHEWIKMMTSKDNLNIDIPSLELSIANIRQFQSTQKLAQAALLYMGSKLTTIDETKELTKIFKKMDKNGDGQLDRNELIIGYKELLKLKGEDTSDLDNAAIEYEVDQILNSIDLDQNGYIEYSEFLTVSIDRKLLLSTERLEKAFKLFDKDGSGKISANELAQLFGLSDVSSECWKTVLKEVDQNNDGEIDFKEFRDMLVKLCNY

What is called inhibition is the change of the read-out against control, counted positive when it falls.

Unmarked numbers belong to inactive results. For part of these data: Measured potencies and affinities stand elsewhere. Calls of active or inactive are those of the source. Unless noted, no rule for the calls is given here.

Chain of Calcium-dependent protein kinase 1 (Plasmodium falciparum (isolate 3D7)) (P62344 whole entry, looked up): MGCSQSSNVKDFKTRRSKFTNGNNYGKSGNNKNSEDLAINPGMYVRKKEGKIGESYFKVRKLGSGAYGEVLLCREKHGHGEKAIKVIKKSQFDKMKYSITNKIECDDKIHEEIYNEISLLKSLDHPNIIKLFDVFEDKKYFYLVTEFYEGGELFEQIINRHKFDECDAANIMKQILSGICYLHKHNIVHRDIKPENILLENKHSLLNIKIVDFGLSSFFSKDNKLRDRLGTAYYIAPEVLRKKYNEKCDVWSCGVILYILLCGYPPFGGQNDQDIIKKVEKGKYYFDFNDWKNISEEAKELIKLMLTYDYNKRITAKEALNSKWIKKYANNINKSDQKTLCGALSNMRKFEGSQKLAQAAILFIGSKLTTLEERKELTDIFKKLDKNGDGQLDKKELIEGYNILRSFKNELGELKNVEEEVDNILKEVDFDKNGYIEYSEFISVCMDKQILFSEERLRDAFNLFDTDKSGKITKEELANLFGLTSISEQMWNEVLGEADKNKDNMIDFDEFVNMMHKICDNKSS

As to `CC[C@H]1CN(Cc2ccccc2Br)CC[C@H]1CCCc1ccnc2ccc(O)cc12`, the growth inhibition in test [1] is 2%; in test [4], 86% (active). Besides, the inhibition in test [2] was 12%; in test [3], -4%. Moreover, the result in test [5], in test [6], in test [7] and in test [8] was inactive.

Consider `O[C@@H](c1ccc2ccccc2c1)[C@@H]1CN(CCc2ccccc2)CC[C@@]1(O)c1ccccc1`, for which the values for the growth inhibition in test [1] and in test [4] were 96% (active) and 99% (active), respectively. For the same compound, the inhibition in test [2] and in test [3] was 1% in each case. Also, the outcome in test [5], in test [6], in test [7] and in test [8] was inactive.

Consider `CC(C)CC(=O)NC1CCN(Cc2c(-c3cccs3)nc3ccccc3c2C(=O)N[C@@H](C)C2CCCCC2)CC1`, for which the growth inhibition in test [1] is 97% (active); in test [4], 96% (active). Moreover, the inhibition in test [2] was -3%; in test [3], -9%. The result in test [5], in test [6], in test [7] and in test [8] was inactive.

With `O=c1[nH]c2c(c(O)c1[N+](=O)[O-])CCC2`, the growth inhibition in test [1] is 1%; in test [4] it was 97% (active). Moreover, the inhibition in test [2] was 9%; in test [3], -5%. For the same compound, the result in test [5], in test [6], in test [7] and in test [8] was inactive.

Consider `CCCCCCCN(CCCCCCC)CCCC(=O)Nc1ccnc2ccc(OC)cc12`, for which the results for the growth inhibition in test [1] and in test [4] were 98% (active) and 100% (active), respectively. Also, the inhibition is 43% in test [2] and -5% in test [3]. In addition, the outcome in test [5], in test [6], in test [7] and in test [8] was inactive.

As to `CC(=O)NCCNc1nccc(N2CCc3ncnc(Nc4ccc(OCc5ccccn5)c(Cl)c4)c3C2)n1`, the growth inhibition in test [1] and in test [4] was 99% (active) in each case. Besides, the inhibition in test [2] was -12%; in test [3], 10%. Also, the result in test [5], in test [6], in test [7] and in test [8] was inactive.

In the case of `CCCCCCCCNCCCSCCCNCCCCCCCC`, the growth inhibition was 47% in test [1] and 97% (active) in test [4]. For the same compound, the inhibition was 63% (active) in test [2] and -3% in test [3]. Besides, the outcome in test [5], in test [6], in test [7] and in test [8] was inactive.

Take `CN1CCC(C(=O)N(Cc2ccc(-c3ccc(CNCCc4ccccc4)cn3)cc2)C2CCN(Cc3ccccc3)CC2)CC1`: the growth inhibition was 99% (active) in test [1] and 100% (active) in test [4]. In addition, the figures for the inhibition in test [2] and in test [3] were 24% and -6%, respectively. Besides, the outcome in test [5], in test [6], in test [7] and in test [8] was inactive.

In the case of `O=C(Cc1ccc(Cl)cc1)Nc1cc(Cl)ccc1Cn1cnc(N2CCNCC2)cc1=O`, the growth inhibition in test [1] was 2%; in test [4], 97% (active). The results for the inhibition in test [2] and in test [3] were 9% and -4%, respectively. Further, the result in test [5], in test [6], in test [7] and in test [8] was inactive.

Take `O=C(NC1CC1)c1ccc2cc(C(=O)N3Cc4ccccc4C(c4ccccc4)C3)ccc2c1` (centres undefined): the growth inhibition in test [1] was 64% (active); in test [4], 97% (active). The inhibition was -2% in test [2] and 1% in test [3]. The outcome in test [5], in test [6], in test [7] and in test [8] was inactive.

Regarding `Oc1ccc2[nH]c(-c3cccc(F)c3)nc2c1CN1CCC(O)(c2ccccc2)CC1`, the values for the growth inhibition in test [1] and in test [4] were 72% (active) and 97% (active), respectively. The results for the inhibition in test [2] and in test [3] were 21% and -1%, respectively. Moreover, the result in test [5], in test [6], in test [7] and in test [8] was inactive.

Regarding `Cc1cn(CC(=O)Nc2cccc(-c3cccc(-c4nc5ccc(C(F)(F)F)cc5[nH]4)c3)c2)c(=O)[nH]c1=O`, the growth inhibition in test [1] is 51% (active); in test [4], 92% (active). Besides, the inhibition in test [2] is 15%; in test [3] it was -1%. Moreover, the outcome in test [5], in test [6], in test [7] and in test [8] was inactive.

In the case of `O=C(O[C@@H]1CN[C@H](C#Cc2cc3c(Nc4ccc5c(cnn5Cc5ccccc5)c4)ncnc3s2)C1)N1CCCC1`, the growth inhibition is 87% (active) in test [1] and 99% (active) in test [4]. Moreover, the inhibition in test [2] was 8%; in test [3] it was -1%. For the same compound, the outcome in test [5], in test [6], in test [7] and in test [8] was inactive.

In the case of `CN1CCCc2ccc(NC(=O)c3cnc(-c4ccccc4)cn3)cc21`, the growth inhibition in test [1] is 82% (active); in test [4] it was 87% (active). In addition, the values for the inhibition in test [2] and in test [3] were 24% and 2%, respectively. Moreover, the result in test [5], in test [6], in test [7] and in test [8] was inactive.

`O=C(Nc1cccc(N2CCC(NCc3cnn(-c4cccc(F)c4)c3)CC2)c1)c1ccncc1`: the growth inhibition in test [1] was 40%; in test [4], 84% (active). The figures for the inhibition in test [2] and in test [3] were 50% (active) and 4%, respectively. The outcome in test [5], in test [6], in test [7] and in test [8] was inactive.

For `O=C(/C=C/c1ccc(Cl)c(Cl)c1)NCCCCCN1CCC(CCNC(=O)Cc2ccc(Cl)cc2)CC1`, the growth inhibition in test [1] was 0%; in test [4], 83% (active). The inhibition was 45% in test [2] and -8% in test [3]. The result in test [5], in test [6], in test [7] and in test [8] was inactive.

Turning to `O=C(Nc1ccc(OC2CCN(Cc3ccsc3)C2)c(Cl)c1)c1ccco1` (centres undefined), the values for the growth inhibition in test [1] and in test [4] were 96% (active) and 93% (active), respectively. In addition, the values for the inhibition in test [2] and in test [3] were -6% and -5%, respectively. Also, the result in test [5], in test [6], in test [7] and in test [8] was inactive.

For `CC(C)c1ccc(-c2nc3ncc(Cl)cc3[nH]2)cc1`, the growth inhibition in test [1] is 77% (active); in test [4] it was 87% (active). Besides, the results for the inhibition in test [2] and in test [3] were 3% and -2%, respectively. The result in test [5], in test [6], in test [7] and in test [8] was inactive.

The values above are taken from PubChem BioAssay.
